# Experimental data as given in PubChem BioAssay (EPA / NIEHS).
# Values joined by “and” are separate entries in the source; they are usually repeats but may differ in a detail not shown here. Equal entries are not always repeated. Inconclusive results are not listed. Active and inactive are the calls of the source. Rule for the calls, unless noted: active = hit-call score of the fitted dose curve at least 0.9, where 1 is the maximum; inactive = score below 0.9.
# Legend:
# [1] = biological target: Glucocorticoid receptor (Homo sapiens) (UniProt P04150); test: ATG_GR_TRANS: Attagene TRANS-FACTORIAL HepG2 Assay for human Glucocorticoid Receptor (GR) (AID 2282978; active = hit-call score of the fitted dose curve at least 0.9, where 1 is the maximum;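 note: activators score as hits since higher reporter transcript over DMSO is fitted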); conditions: HepG2 Attagene TRANS GR reporter, mRNA transcription
# Summary of the method: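 Transient MRTU transfection of HepG2 (GAL4-UAS reporters, exogenous NR-GAL4 chimeras), 24 h dosing. Readout: reporter transcript via RT-PCR + capillary electrophoresis fluorescence. Positive direction vs DMSO baseline.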
# [2] = biological target: Oxysterols receptor LXR-alpha (Homo sapiens) (UniProt Q13133); test: ATG_LXRa_TRANS: Attagene TRANS-FACTORIAL HepG2 Assay for human Liver X Receptor alpha (LXRa) (AID 2282980; active = hit-call score of the fitted dose curve at least 0.9, where 1 is the maximum); conditions: HepG2 Attagene TRANS reporter, LXRa transactivation
# Sequence of Oxysterols receptor LXR-alpha (Homo sapiens) (Q13133 whole entry, looked up, the tested form may be a part): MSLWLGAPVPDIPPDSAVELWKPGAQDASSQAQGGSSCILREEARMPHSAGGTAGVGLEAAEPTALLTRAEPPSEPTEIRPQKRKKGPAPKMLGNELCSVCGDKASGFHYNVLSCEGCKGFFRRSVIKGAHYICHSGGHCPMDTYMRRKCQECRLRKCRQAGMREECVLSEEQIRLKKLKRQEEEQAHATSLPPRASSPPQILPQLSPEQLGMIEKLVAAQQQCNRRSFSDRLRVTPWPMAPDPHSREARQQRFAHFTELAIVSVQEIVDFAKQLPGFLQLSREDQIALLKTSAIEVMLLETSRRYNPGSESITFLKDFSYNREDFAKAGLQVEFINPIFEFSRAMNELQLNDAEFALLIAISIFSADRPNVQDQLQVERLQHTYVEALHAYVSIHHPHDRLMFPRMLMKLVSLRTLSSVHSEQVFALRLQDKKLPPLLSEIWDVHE
# Summary of the method: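 HepG2 cells transiently transfected with GAL4-UAS reporter units for chimeric NR-Gal4 proteins, exposed to chemicals for 24 h. Reporter mRNA quantified by RT-PCR and capillary electrophoresis; gain of signal fitted relative to DMSO.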
# [3] = biological target: Oxysterols receptor LXR-beta (Homo sapiens) (UniProt P55055); test: ATG_LXRb_TRANS: Attagene TRANS-FACTORIAL HepG2 Assay for human Liver X Receptor beta (LXRb) (AID 2282981; active = hit-call score of the fitted dose curve at least 0.9, where 1 is the maximum); conditions: HepG2 Attagene TRANS GAL4-LXRb reporter, mRNA
# Sequence of Oxysterols receptor LXR-beta (Homo sapiens) (P55055 whole entry, looked up, the tested form may be a part): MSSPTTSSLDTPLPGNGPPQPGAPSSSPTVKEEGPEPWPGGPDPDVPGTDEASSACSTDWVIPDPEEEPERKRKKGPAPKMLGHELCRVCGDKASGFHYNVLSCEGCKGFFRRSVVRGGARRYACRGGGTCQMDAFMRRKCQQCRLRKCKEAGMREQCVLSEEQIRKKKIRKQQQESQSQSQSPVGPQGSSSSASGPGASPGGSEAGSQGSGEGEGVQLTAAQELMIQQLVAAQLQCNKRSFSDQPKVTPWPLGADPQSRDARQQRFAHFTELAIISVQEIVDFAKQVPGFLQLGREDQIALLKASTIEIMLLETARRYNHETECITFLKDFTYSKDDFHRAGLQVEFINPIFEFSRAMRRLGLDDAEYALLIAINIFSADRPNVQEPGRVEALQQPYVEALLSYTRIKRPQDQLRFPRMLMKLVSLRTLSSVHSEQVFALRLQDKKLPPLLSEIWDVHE
# Summary of the method: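 After 24 h of chemical treatment, transfected HepG2 cells yield total RNA; reporter cDNA is PCR-amplified, FAM-labelled, HpaI-cut and run on capillary electrophoresis. Signal reflects chimeric LXRb-Gal4 activity on GAL4-UAS reporters.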
# [4] = ATG_M_06_TRANS: Attagene TRANS-FACTORIAL HepG2 Assay for M06 Transcription Factor (Internal Marker) (AID 2282983; active = hit-call score of the fitted dose curve at least 0.9, where 1 is the maximum); conditions: HepG2 Attagene TRANS M06 internal marker reporter
# Summary of the method: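 mRNA levels of a reporter transcript, quantified as FAM fluorescence on capillary electrophoresis, served as readout. HepG2 cells expressing exogenous GAL4-chimera reporter constructs were exposed for 24 h. Gain of signal over DMSO was evaluated.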
# [5] = ATG_M_32_TRANS: Attagene TRANS-FACTORIAL HepG2 Assay for M32 Transcription Factor (Internal Marker) (AID 2282984; active = hit-call score of the fitted dose curve at least 0.9, where 1 is the maximum;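 note: transcript level of a background control reporter unit measured by RT-PCR and capillary electrophoresis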); conditions: HepG2 Attagene TRANS M32 internal marker reporter
# Summary of the method: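 Cell-based TRANS-format assay in HepG2: exogenous chimeric GAL4 reporter units transiently expressed, compounds applied 24 h. Reporter mRNA detected by RT-PCR plus capillary electrophoresis; this readout is an internal background marker.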
# [6] = biological target: Transcriptional activator Myb (Homo sapiens) (UniProt P10242); test: ATG_Myb_CIS: Attagene CIS-FACTORIAL HepG2 Assay for human Myeloblastosis (Myb) Proto-Oncogene Transcription Factor (AID 2282986); conditions: HepG2 Attagene CIS-FACTORIAL Myb reporter transcription; actives raise or lower the signal
# Sequence of Transcriptional activator Myb (Homo sapiens) (P10242 whole entry, looked up): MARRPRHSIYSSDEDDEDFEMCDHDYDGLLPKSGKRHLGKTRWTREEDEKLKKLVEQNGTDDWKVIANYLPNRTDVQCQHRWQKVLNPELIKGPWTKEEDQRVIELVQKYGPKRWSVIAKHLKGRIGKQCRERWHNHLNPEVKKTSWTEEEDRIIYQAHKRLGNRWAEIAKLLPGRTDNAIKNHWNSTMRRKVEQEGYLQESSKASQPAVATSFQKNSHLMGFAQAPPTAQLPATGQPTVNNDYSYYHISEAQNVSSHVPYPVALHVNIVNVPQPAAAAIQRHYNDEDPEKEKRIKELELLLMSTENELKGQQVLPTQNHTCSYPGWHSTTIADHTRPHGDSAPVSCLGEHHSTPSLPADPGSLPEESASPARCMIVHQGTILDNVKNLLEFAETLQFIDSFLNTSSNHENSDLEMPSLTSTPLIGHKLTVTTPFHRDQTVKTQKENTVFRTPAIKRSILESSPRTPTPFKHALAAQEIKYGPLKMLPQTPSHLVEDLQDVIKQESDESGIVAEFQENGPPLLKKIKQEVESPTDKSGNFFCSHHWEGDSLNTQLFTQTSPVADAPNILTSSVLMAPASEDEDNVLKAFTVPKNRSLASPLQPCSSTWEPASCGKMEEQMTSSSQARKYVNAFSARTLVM
# Summary of the method: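 HepG2, transient MRTU transfection (cis-element promoters, endogenous TF activity), 24 h compound exposure. Readout: reporter mRNA via RT-PCR, 6-FAM labeling, HpaI digest, capillary electrophoresis. Gain/loss fit vs DMSO.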
# [7] = biological target: Nuclear respiratory factor 1 (Homo sapiens) (UniProt Q16656); test: ATG_NRF1_CIS: Attagene CIS-FACTORIAL HepG2 Assay for human Nuclear Respiratory Factor 1 (NRF1) Orphan Gene (AID 2282987); conditions: HepG2 NRF1 cis-element reporter, Attagene multiplex; actives raise or lower the signal
# Sequence of Nuclear respiratory factor 1 (Homo sapiens) (Q16656 whole entry, looked up): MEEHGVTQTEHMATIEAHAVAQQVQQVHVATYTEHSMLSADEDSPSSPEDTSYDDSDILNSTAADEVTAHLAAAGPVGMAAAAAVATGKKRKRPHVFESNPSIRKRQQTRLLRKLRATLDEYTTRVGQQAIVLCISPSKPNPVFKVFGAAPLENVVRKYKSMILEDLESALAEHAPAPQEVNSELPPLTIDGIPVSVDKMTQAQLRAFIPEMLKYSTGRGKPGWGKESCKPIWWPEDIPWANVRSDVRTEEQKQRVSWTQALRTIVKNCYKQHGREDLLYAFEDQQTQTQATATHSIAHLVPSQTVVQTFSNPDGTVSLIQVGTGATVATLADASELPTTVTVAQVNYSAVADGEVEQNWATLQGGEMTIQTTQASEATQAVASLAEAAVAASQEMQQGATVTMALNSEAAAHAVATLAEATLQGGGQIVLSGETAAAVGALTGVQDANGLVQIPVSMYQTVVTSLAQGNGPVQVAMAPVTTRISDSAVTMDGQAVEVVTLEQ
# Summary of the method: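 Endogenous NRF1-driven reporter transcription measured in transiently transfected human HepG2 liver cells. Readout: reporter mRNA by RT-PCR and capillary electrophoresis with fluorescence detection, 24 h post-dosing. Gain or loss of signal fitted relative to DMSO baseline.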
# [8] = ATG_NFI_CIS: Attagene CIS-FACTORIAL HepG2 Assay for human Nuclear Factor I (NFI) (AID 2282989); conditions: HepG2 cis-regulatory reporter, NFI response element transcription; actives raise or lower the signal
# Summary of the method: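 HepG2 cells transiently transfected with cis-element-driven multiplexed reporter transcription units, dosed for 24 h. Reporter mRNA quantified by RT-PCR, fluorescent labelling, HpaI digestion and capillary electrophoresis; bidirectional fit versus DMSO baseline.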
# [9] = ATG_NF_kB_CIS: Attagene CIS-FACTORIAL HepG2 Assay for human Nuclear Factor Kappa B (NF-kB) (AID 2282991); conditions: HepG2 Attagene cis-factorial NF-kB reporter mRNA; actives raise or lower the signal
# Summary of the method: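 Read-out: reporter transcript levels quantified by RT-PCR plus capillary electrophoresis of 6-FAM-labelled, HpaI-cut fragments. Transfected HepG2 cells, 24 h compound exposure, endogenous NF-kB-driven cis element; gain or loss scored versus DMSO.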
# [10] = ATG_NRF2_ARE_CIS: Attagene CIS-FACTORIAL HepG2 Assay for human Nuclear Factor Erythroid 2 Related Factor 2 (NFR2) response to Antioxidant Response Elements (ARE) (AID 2282992); conditions: HepG2 Attagene ARE/NRF2 reporter, transcription factor activity; actives raise or lower the signal
# Summary of the method: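 Endogenous transcription factor activity read out as reporter transcript levels (RT-PCR plus capillary electrophoresis, fluorescence) in transiently transfected HepG2 cells. Measured at 24 h after dosing; gain or loss of signal fitted versus DMSO.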
# [11] = ATG_Oct_MLP_CIS: Attagene CIS-FACTORIAL HepG2 Assay for human Octamer-Binding Transcription Factor (Oct) (AID 2282993); conditions: HepG2 Attagene cis-factorial Oct reporter, mRNA; actives raise or lower the signal
# Summary of the method: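 HepG2 cells transiently transfected with cis-promoter-driven multiplexed reporter transcription units, dosed for 24 h. Reporter mRNA quantified by RT-PCR, fluorescent labelling, HpaI digestion and capillary electrophoresis; bidirectional fits versus DMSO baseline.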
# [12] = biological target: Cellular tumor antigen p53 (Homo sapiens) (UniProt P04637); test: ATG_p53_CIS: Attagene CIS-FACTORIAL HepG2 Assay for human p53 Transcription Factor (AID 2282994); conditions: HepG2 p53 cis-element reporter, Attagene mRNA; actives raise or lower the signal
# Sequence of Cellular tumor antigen p53 (Homo sapiens) (P04637 whole entry, looked up): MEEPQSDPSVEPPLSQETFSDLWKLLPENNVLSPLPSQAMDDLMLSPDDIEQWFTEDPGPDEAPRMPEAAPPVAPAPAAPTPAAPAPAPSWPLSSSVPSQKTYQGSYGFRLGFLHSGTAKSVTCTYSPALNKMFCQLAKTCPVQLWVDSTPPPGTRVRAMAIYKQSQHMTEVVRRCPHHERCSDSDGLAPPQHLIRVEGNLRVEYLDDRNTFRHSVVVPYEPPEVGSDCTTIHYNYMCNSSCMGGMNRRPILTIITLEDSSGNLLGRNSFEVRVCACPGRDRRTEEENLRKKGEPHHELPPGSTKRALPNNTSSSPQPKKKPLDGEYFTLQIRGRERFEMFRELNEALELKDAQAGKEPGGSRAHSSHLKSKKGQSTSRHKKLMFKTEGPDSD
# Summary of the method: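 Endogenous p53 activity read in transiently transfected HepG2 from a cis-element-driven reporter transcript after 24 h exposure. RNA reverse-transcribed, PCR-amplified, fluorescently labelled and sized by capillary electrophoresis; gain or loss fitted against DMSO baseline.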
# [13] = BSK_3C_TissueFactor: BioMAP Diversity Plus: 3C Assay for Tissue Factor Biomarker Activity (AID 2282997); conditions: BioMAP 3C HUVEC, tissue factor biomarker readout; actives raise or lower the signal
# Summary of the method: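 Tissue Factor measured by ELISA, 24 h after treatment of primary HUVEC in the BioMAP 3C setting.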
# [14] = BSK_3C_uPAR: BioMAP Diversity Plus: 3C Assay for Urokinase-type plasminogen activator receptor (uPAR) Biomarker Activity (AID 2282998); conditions: BioMAP 3C HUVEC, uPAR biomarker ELISA; actives raise or lower the signal
# Summary of the method: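 Human umbilical vein endothelial primary cells were exposed to test chemical for 24 h. Cell-surface uPAR was then quantified by ELISA, and responses were fitted bidirectionally against DMSO as negative control and baseline.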
# [15] = BSK_3C_VCAM1: BioMAP Diversity Plus: 3C Assay for Vascular cell adhesion molecule 1 (VCAM1) Biomarker Activity (AID 2282999); conditions: BioMAP 3C HUVEC, VCAM1 ELISA, cytokine-stimulated; actives raise or lower the signal
# Summary of the method: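 Activity fitted in both directions relative to DMSO, with ELISA measurement of the surface marker on primary HUVEC (3C) at 24 h post-treatment; parallel SRB staining (0.1% SRB, TCA-fixed, 560 nm) flagged overt cytotoxicity.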
# [16] = biological target: Bile acid receptor (Homo sapiens) (UniProt Q96RI1); test: ATG_FXR_TRANS: Attagene TRANS-FACTORIAL HepG2 Assay for Farnesoid X Receptor (FXR) (AID 2282979; active = hit-call score of the fitted dose curve at least 0.9, where 1 is the maximum;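 note: hits raise reporter mRNA above DMSO so AC50 marks FXR activation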); conditions: HepG2 Attagene TRANS FXR-GAL4 reporter transcription
# Sequence of Bile acid receptor (Homo sapiens) (Q96RI1 whole entry, looked up, the tested form may be a part): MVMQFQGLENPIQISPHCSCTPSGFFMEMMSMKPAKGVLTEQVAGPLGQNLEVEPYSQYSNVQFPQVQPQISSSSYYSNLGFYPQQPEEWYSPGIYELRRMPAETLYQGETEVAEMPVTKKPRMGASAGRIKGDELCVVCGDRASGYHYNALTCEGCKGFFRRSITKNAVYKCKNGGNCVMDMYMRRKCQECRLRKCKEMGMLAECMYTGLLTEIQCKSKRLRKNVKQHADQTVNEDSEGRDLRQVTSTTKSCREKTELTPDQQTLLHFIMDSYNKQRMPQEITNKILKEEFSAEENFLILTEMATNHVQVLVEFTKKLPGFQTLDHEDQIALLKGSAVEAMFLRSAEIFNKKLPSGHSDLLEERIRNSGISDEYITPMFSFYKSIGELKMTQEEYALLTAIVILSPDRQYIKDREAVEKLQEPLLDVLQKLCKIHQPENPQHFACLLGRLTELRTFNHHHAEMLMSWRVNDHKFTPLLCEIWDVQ
# Summary of the method: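 HepG2 cells were transiently transfected with GAL4-UAS reporters driven by chimeric NR-Gal4 proteins and dosed for 24 h. Reporter mRNA was quantified by RT-PCR, fluorescent labelling, HpaI digestion and capillary electrophoresis, with gain of signal scored versus DMSO.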
# [17] = biological target: Nuclear receptor subfamily 4 group A member 2 (Homo sapiens) (UniProt P43354); test: ATG_NURR1_TRANS: Attagene TRANS-FACTORIAL HepG2 Assay for human Nuclear Receptor Related Protein 1 (NURR1) (AID 2282985; active = hit-call score of the fitted dose curve at least 0.9, where 1 is the maximum); conditions: HepG2 Attagene TRANS reporter, mRNA readout
# Sequence of Nuclear receptor subfamily 4 group A member 2 (Homo sapiens) (P43354 whole entry, looked up, the tested form may be a part): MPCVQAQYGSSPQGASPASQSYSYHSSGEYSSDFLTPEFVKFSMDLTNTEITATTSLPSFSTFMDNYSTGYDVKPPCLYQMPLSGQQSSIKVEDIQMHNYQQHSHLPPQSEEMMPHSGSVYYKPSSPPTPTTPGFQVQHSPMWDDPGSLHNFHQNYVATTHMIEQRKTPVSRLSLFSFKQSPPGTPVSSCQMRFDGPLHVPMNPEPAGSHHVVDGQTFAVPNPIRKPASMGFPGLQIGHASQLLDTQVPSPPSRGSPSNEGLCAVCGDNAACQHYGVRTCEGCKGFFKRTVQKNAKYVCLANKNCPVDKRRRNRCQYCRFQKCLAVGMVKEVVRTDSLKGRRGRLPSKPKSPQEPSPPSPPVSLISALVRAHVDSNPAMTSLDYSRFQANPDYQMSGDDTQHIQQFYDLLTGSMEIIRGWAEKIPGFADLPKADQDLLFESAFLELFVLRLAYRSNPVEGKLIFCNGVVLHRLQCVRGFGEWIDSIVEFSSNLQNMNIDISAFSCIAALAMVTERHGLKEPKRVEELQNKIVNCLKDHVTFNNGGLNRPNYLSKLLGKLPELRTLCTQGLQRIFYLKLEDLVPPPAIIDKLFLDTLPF
# Summary of the method: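 Measures transcriptional activation by an exogenous NR-Gal4 chimera in transfected HepG2 liver cells. After 24 h, reporter RNA is reverse-transcribed, amplified and resolved by capillary electrophoresis; DMSO defines baseline.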
# [18] = biological target: Myc proto-oncogene protein (Homo sapiens) (UniProt P01106); test: ATG_Myc_CIS: Attagene CIS-FACTORIAL HepG2 Assay for human Myelocytomatosis (Myc) Proto-Oncogene Transcription Factor (AID 2282990); conditions: HepG2, Attagene cis-reporter transcription factor activity; actives raise or lower the signal
# Sequence of Myc proto-oncogene protein (Homo sapiens) (P01106 whole entry, looked up, the tested form may be a part): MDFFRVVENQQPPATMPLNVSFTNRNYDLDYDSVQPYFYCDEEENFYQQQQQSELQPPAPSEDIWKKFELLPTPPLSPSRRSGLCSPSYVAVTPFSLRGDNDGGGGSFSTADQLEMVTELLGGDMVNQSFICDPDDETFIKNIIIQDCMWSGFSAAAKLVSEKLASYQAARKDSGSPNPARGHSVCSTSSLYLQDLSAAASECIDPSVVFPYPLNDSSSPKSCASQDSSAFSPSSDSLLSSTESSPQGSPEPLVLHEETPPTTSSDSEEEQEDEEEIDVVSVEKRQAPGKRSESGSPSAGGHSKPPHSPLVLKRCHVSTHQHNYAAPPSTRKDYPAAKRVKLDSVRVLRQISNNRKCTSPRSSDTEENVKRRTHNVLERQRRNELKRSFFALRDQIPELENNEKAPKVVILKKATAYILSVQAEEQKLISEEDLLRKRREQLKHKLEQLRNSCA
# Summary of the method: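 After 24 h chemical treatment of HepG2 cells carrying multiplexed cis-regulated reporter constructs, reporter transcripts quantified by RT-PCR and capillary electrophoresis of fluorescent fragments. Gain or loss fitted against DMSO baseline.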
# [19] = biological target: Hepatocyte nuclear factor 4-alpha (Homo sapiens) (UniProt P41235); test: ATG_HNF4a_TRANS: Attagene TRANS-FACTORIAL HepG2 Assay for human Hepatocyte Nuclear Factor 4 alpha (HNF4a) (AID 2282982; active = hit-call score of the fitted dose curve at least 0.9, where 1 is the maximum); conditions: HepG2 HNF4a transactivation reporter, mRNA readout
# Sequence of Hepatocyte nuclear factor 4-alpha (Homo sapiens) (P41235 whole entry, looked up): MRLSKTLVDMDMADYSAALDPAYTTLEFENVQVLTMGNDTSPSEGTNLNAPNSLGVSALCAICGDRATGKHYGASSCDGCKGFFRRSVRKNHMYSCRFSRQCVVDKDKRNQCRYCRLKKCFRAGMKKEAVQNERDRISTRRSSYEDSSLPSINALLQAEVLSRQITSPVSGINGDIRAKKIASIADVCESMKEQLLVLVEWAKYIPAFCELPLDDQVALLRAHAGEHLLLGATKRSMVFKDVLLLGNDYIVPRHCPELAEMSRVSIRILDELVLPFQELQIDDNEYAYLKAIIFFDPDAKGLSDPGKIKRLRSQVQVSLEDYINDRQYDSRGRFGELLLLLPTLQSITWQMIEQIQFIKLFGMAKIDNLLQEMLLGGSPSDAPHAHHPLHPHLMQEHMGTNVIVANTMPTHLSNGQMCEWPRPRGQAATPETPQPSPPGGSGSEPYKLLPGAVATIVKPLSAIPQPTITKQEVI
# Summary of the method: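 Multiplexed reporter assay: transfected HepG2, 24 h exposure, total RNA → oligo(dT) RT → PCR → 6-FAM extension → HpaI digest → CE fluorescence. DMSO = negative control.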
compound,measurement,setting,value
O=C(O)C(F)(F)C(F)(F)OC(F)(F)F,outcome,[1],inactive
same,outcome,[2],inactive
same,outcome,[3],inactive
same,outcome,[4],inactive
same,outcome,[5],inactive
same,outcome,[6],inactive
same,outcome,[7],inactive
same,outcome,[8],inactive
same,outcome,[9],inactive
same,outcome,[10],inactive
same,outcome,[11],inactive
same,outcome,[12],inactive
same,outcome,[13],inactive
same,outcome,[14],inactive
same,outcome,[15],inactive
N=C(N)C(F)(F)C(F)(F)C(F)(F)C(F)(F)C(F)(F)C(F)(F)C(F)(F)F,outcome,[16],inactive
same,outcome,[4],inactive
same,outcome,[5],inactive
same,outcome,[17],inactive
same,outcome,[6],inactive
same,outcome,[7],inactive
same,AC50,[8],271 µM (active)
same,outcome,[18],inactive
same,outcome,[9],inactive
same,AC50,[10],125 µM (active)
same,AC50,[12],88.9 µM (active)
same,outcome,[13],inactive
same,outcome,[14],inactive
same,AC50,[15],24.1 µM (active) and 15 µM (active)
OCC(F)(F)C(F)(F)C(F)(F)C(F)(F)C(F)(F)C(F)(F)F,outcome,[1],inactive
same,outcome,[16],inactive
same,outcome,[3],inactive
same,outcome,[17],inactive
same,outcome,[6],inactive
same,outcome,[7],inactive
same,outcome,[8],inactive
same,outcome,[9],inactive
same,AC50,[10],225 µM (active)
same,AC50,[12],257 µM (active)
same,outcome,[13],inactive
same,outcome,[14],inactive
same,outcome,[15],inactive
CC(C)(C)c1ccc(OC2CCCCC2O)cc1 (configuration not stated),outcome,[16],inactive
same,outcome,[2],inactive
same,outcome,[3],inactive
same,AC50,[17],100 µM (active)
same,outcome,[6],inactive
same,outcome,[7],inactive
same,outcome,[18],inactive
same,outcome,[9],inactive
same,AC50,[10],20.5 µM (active)
same,outcome,[11],inactive
same,outcome,[12],inactive
CCCCCCC(C)OC(=O)CCCCC(=O)OC(C)CCCCCC (configuration not stated),outcome,[3],inactive
same,outcome,[19],inactive
same,outcome,[17],inactive
same,outcome,[6],inactive
same,outcome,[7],inactive
same,outcome,[18],inactive
same,outcome,[9],inactive
same,outcome,[10],inactive
same,outcome,[11],inactive
same,outcome,[12],inactive
same,outcome,[13],inactive
same,outcome,[14],inactive
same,outcome,[15],inactive
O=C(O)C(F)(F)C(F)(F)C(F)(F)C(F)(F)C(F)(F)C(F)(F)C(F)(F)C(F)(F)C(F)(F)C(F)(F)C(F)(F)C(F)(F)C(F)(F)F,outcome,[1],inactive
same,outcome,[2],inactive
same,outcome,[3],inactive
same,outcome,[4],inactive
same,outcome,[5],inactive
same,outcome,[17],inactive
same,outcome,[6],inactive
same,outcome,[7],inactive
same,AC50,[9],26.2 µM (active)
same,AC50,[10],26.1 µM (active)
same,outcome,[11],inactive
same,outcome,[12],inactive
same,outcome,[13],inactive
same,outcome,[14],inactive
same,outcome,[15],inactive
C1COCCN1,outcome,[3],inactive
same,outcome,[19],inactive
same,outcome,[4],inactive
same,outcome,[5],inactive
same,outcome,[17],inactive
same,outcome,[6],inactive
same,outcome,[7],inactive
same,outcome,[18],inactive
same,outcome,[10],inactive
same,outcome,[11],inactive
same,outcome,[12],inactive
NC(=O)C(F)(F)C(F)(F)C(F)(F)C(F)(F)F,outcome,[1],inactive
same,outcome,[16],inactive
same,outcome,[4],inactive
same,outcome,[5],inactive
same,outcome,[17],inactive
same,outcome,[6],inactive
same,outcome,[7],inactive
same,outcome,[9],inactive
same,outcome,[10],inactive
same,outcome,[11],inactive
same,outcome,[12],inactive
same,outcome,[13],inactive
same,outcome,[14],inactive
same,outcome,[15],inactive
O[Si](c1ccccc1)(c1ccccc1)c1ccccc1,outcome,[1],inactive
same,AC50,[16],85.2 µM (active)
same,outcome,[4],inactive
same,outcome,[5],inactive
same,outcome,[17],inactive
same,outcome,[6],inactive
same,AC50,[7],100 µM (active)
same,AC50,[8],100 µM (active)
same,outcome,[9],inactive
same,AC50,[10],31.1 µM (active)
same,outcome,[11],inactive
same,outcome,[12],inactive
same,outcome,[13],inactive
same,AC50,[14],32.9 µM (active)
same,outcome,[15],inactive
CCC(=O)OCCc1ccccc1,outcome,[16],inactive
same,outcome,[3],inactive
same,outcome,[5],inactive
same,outcome,[6],inactive
same,outcome,[7],inactive
same,outcome,[8],inactive
same,outcome,[18],inactive
same,outcome,[9],inactive
same,outcome,[10],inactive
same,outcome,[11],inactive
same,outcome,[12],inactive
